In all, about 310,000 compounds went through this assay and about 1,200 (0.39%) were called active. The rule behind the calls is not given here. These entries were drawn from the full list. Entries with a potency or affinity are not part of this list.
Target: Large T antigen (Simian virus 40) (UniProt P03070)
Assay: SV40 large T antigen inhibitors, biochemical (AID 1903)
Conditions: SV40 large T antigen ATPase/helicase inhibition assay; at 20 µM; hits give high values

Large T antigen (Simian virus 40), sequence (P03070 whole entry, looked up): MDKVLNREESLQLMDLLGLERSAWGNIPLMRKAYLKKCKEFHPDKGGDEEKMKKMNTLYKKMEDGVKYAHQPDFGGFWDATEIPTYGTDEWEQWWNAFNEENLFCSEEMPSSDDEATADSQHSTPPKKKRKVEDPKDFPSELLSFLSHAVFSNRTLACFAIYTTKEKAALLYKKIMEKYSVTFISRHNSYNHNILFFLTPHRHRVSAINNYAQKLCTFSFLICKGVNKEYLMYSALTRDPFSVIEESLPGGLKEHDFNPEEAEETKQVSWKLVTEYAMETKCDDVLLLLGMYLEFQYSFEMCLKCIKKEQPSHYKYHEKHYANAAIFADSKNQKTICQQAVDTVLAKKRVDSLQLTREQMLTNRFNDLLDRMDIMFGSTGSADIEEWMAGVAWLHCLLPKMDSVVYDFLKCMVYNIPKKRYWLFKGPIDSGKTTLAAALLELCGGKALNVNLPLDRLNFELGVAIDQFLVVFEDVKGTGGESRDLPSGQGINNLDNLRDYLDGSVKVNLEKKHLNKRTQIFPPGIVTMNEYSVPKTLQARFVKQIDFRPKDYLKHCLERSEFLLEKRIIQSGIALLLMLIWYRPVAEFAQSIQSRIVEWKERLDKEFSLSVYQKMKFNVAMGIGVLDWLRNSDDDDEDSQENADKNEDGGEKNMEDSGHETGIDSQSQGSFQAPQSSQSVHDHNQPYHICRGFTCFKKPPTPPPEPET

inhibition, inactive:
COc1ccc(N(CC(=O)N2CCCC2)S(=O)(=O)c2ccc(NC(C)=O)cc2)cc1 -2.23%
O=C(CCc1ccccc1)Nc1nc2nc(-c3ccccc3)cc(=O)n2[nH]1 -26.7%
C/C(O)=C(\C#N)c1nc2ccccc2[nH]1 1.46%
C/C(O)=C(/C#N)c1nc2ccccc2[nH]1 7.8%
O=S(=O)(c1cc(-c2nnc(-c3ccc(Br)cc3)o2)ccc1Br)N1CCCCCC1 4.66%
CN(C)c1nn(C(=O)Nc2cccc(C(F)(F)F)c2)cc1-c1ccccc1 23.9%
O=C(Nc1ccc(Cl)cc1Cl)c1ccc(-c2ccccc2)cc1 3.2%
CN1CCN(S(=O)(=O)c2cnccc2N2CCN(c3cccc(Cl)c3)CC2)CC1 25%
Cc1c(C(=O)/C=C/N(C)C)nnn1-c1ccc(F)c(Cl)c1 10.7%
CC(NS(=O)(=O)c1ccc(Br)cc1)C(N)=O (stereo not drawn) 3.6%
COc1ccc(/C=N/NC(=O)c2ccncc2)cc1CN1CCOCC1 14.2%
COc1ccc(/C=N/NC(=O)c2ccc(Cn3cc([N+](=O)[O-])cn3)o2)cc1O 17.9%
Cc1c(Cl)c([N+](=O)[O-])nn1Cc1ccc(C(=O)N/N=C\c2cccc(Br)c2)o1 -0.98%
COc1cc(/C=N\NC(=O)c2ccc(Cn3cc(Br)c([N+](=O)[O-])n3)o2)cc(OC)c1O 32.8%
Cc1c(Cl)c([N+](=O)[O-])nn1Cc1ccc(C(=O)N/N=C\c2ccccn2)o1 6.44%
COc1ccc(/C=N/NC(=O)c2cccc(Br)c2)cc1CN1CCOCC1 4.55%
COc1ccc(/C=N/NC(=O)c2ccc(N)cc2)cc1Cn1cc([N+](=O)[O-])cn1 -3.89%
COc1ccc(/C=N/NC(=O)c2ccccc2O)cc1Cn1cc([N+](=O)[O-])cn1 12.7%
Cc1ccc([N+](=O)[O-])c(C(=O)N/N=C/c2cccnc2)c1 13.6%
O=[N+]([O-])c1cccc(/C=N/N2CCN(Cc3ccccc3)CC2)c1 16.1%
CN1CCOc2ccc(S(=O)(=O)NCCc3ccc(Cl)cc3)cc21 4.83%
CC(Oc1ccc(Br)cc1)C(=O)NCC(c1cccs1)N1CCOCC1 (stereo not drawn) 0.98%
O=C(NNc1ccc([N+](=O)[O-])cc1)C1C2CCCCC21 (stereo not drawn) 2.05%
CC1CCN(S(=O)(=O)c2cccc(C(=O)N(Cc3ccccc3)c3ccccn3)c2)CC1 6.8%
CN(C)/C=C(\C#N)C(=O)Nc1ccc(F)c(Cl)c1 14.7%
CN(C)/C=C(\C#N)C(=O)Nc1ccc(F)cc1 -1.08%
COc1ccc(C)cc1NC(=O)c1ccc2c(O)c(S(=O)(=O)c3ccccc3)c(=O)[nH]c2c1 13.8%
CC(C)(C)c1ccc(OCC(O)CSc2ncn[nH]2)cc1 (stereo not drawn) 3.06%
COc1ccc2c(c1)C(=O)c1ccccc1CO2 10.1%
COc1ccc2c(c1)C(=O)CC(c1ccccc1F)O2 (stereo not drawn) 15.3%
O=C1C2C3C=CC(CO)(O3)C2C(=O)N1c1ccccc1-c1ccccc1 (stereo not drawn) 13.7%
O=C(O)c1c(-c2ccccc2)oc2ccc(O)cc12 15%
CCN(CC)C(=O)c1c(-c2ccccc2)oc2ccc(O)cc12 13.9%
CCn1c(=O)n(CC)c2cc(S(N)(=O)=O)ccc21 3.97%
CCn1c(=O)n(CC)c2cc([N+](=O)[O-])ccc21 -2.72%
O=C(COc1ccccc1Cl)NCc1nc(-c2ccccc2)no1 10.2%
Cc1ccc(Nc2nc(N)c([N+](=O)[O-])c(N3CCOCC3)n2)cc1 9.48%
COc1ccc(Nc2nc(N)c([N+](=O)[O-])c(N3CCOCC3)n2)cc1 10.9%
Cc1cc(/C=C(\C#N)C(=O)O)c(C)n1C1CC1 11.4%
O=C(N/N=C/c1ccc(OCc2ccc(F)cc2)cc1)c1ccccc1 1.09%
Cc1nn(CC(=O)N2CCC(N3CCCCC3)CC2)c(=O)c2c1sc1ccccc12 17.6%
Cc1cccc(N2CCN(C(=O)Cn3nc(C)n4cccc4c3=O)CC2C)c1 (stereo not drawn) 8.5%
Cc1cc(C)c2c(=O)n(CC(=O)N3CCC(Cc4ccccc4)CC3)sc2n1 3.6%
CCOC(=O)C1CCCN(C(=O)Cn2sc3nc(C)cc(C)c3c2=O)C1 (stereo not drawn) 73.4%
CN1CCN(c2ccc(Cl)cc2NC(=O)c2ccc(=O)n(C)n2)CC1 22.8%
CC(C)c1ccc2[nH]c(O)c(N=NC(=O)c3cccc(S(=O)(=O)Nc4ccccc4Cl)c3)c2c1 -4.52%
COc1ccccc1C(=O)NNC(=O)c1sccc1-n1cccc1 8.72%
CCN(CC)CCN1c2ccccc2Sc2ccccc21 34.5%
CN(C)CCCN1c2ccccc2Sc2ccccc21 33%
CCCCN(C(=O)c1ccc([N+](=O)[O-])o1)c1c(N)n(CC(C)C)c(=O)[nH]c1=O 20.2%
COc1cccc(-c2cc(C(=O)Nc3cc(C)on3)no2)c1 3.2%
Cc1ccc2oc(=O)c3cnn(CC(=O)NCCCOC(C)C)c3c2c1 5.01%
CCOC(=O)Cc1csc(NC(=O)c2ccc3c(c2)OCO3)n1 -7.42%
NC1=NC(=O)/C(=C/c2cc(Br)c(O)c(Br)c2)S1 23.3%
COc1ccc(/C=C2/SC(c3ccc(C)cc3)=NC2=O)cc1OC 7.06%
COc1cc(/C=C2\SC(c3ccc(C)cc3)=NC2=O)cc(OC)c1OC 14.7%
COc1ccc(/C=C2\SC(c3ccc(C)cc3)=NC2=O)cc1OC 4.55%
O=C(Nc1ccc(CN2CCOCC2)cc1)c1ccc(Br)o1 4.15%
CCCc1nn(-c2cc(Cl)ccc2OC)c2c1C(=O)CC(C)(C)C2 2.88%
CC(=O)N(c1ccc2oc(=O)sc2c1)S(=O)(=O)c1ccc(C(=O)O)cc1 23.9%
CC(C)C(=O)N(c1ccc2oc(=O)sc2c1)S(=O)(=O)c1ccccc1 25.6%
CC(C)C(=O)N(c1ccc2oc(=O)sc2c1)S(=O)(=O)c1cccs1 22.8%
CCCC(=O)N(c1ccc2oc(=O)sc2c1)S(=O)(=O)c1cccs1 34.4%
